Source: PubChem BioAssay (NCATS)
“And” between values parts separate entries of the source, which are not always exact repeats. Equal entries are not always repeated. Results filed as inconclusive are left out. A structure can be active in one record and inactive in another. Unmarked numbers belong to inactive results. The source made the active and inactive calls. Calls follow the shape of the dose curve; as a rule, active = well fitted inhibition curve with a large enough effect; inconclusive = small, poorly fitted or top-dose-only effect; inactive = flat fitted curve, though single readings scatter.

system: HaCat; experiment: Cytotoxic Profiling of Annotated Libraries Using Quantitative High-Throughput Screening (AID 1296008); details: Five cell lines viability, CellTiter-Glo ATP luminescence, 48-72 h; max response: active compounds read low; also: nearly all actives have a fitted effect of over 60% in size
Text: Cell-based phenotypic screening is a commonly used approach to discover biological pathways, novel drug targets, chemical probes and high-quality hit-to-lead molecules. Many hits identified from high-throughput screening campaign are ruled out through a series of follow-up potency, selectivity/specificity, and cytotoxicity assays. Prioritization of molecules with little or no cytotoxicity for a more in-depth downstream evaluation influence the future direction of projects, so cytotoxicity profiling of the screening libraries at early stage is essential for increasing the likelihood of candidate success. […] For the annotated library, we also examined the primary targets and mechanistic pathways regularly associated with cell death. To our knowledge, this is the first study to use high-throughput screening to profile large libraries for cytotoxicity assessment in both normal and cancer cell lines. In summary, the results generated here constitutes a valuable resource for the scientific community and provides insight on identifying cytotoxic compounds with particular mechanisms of action, and prioritizing compounds with suitable cytotoxicity profile for further evaluation.
A pintool (Kalypsys) was used to transfer 23 nL of compound solution to the 1536-well assay plates. After 48 or 72 hr incubation at 37 degree Celsius, 5% CO2 and 95% humidity, 2.5 uL of CellTiter-Glo (Promega) was dispensed into each well using a dispenser (Aspect Automation, St. Paul, MN) with solenoid valves (Lee Valves, Westbrook CT). Plates were left at room temperature for 10 min before imaging the ATP-coupled luminescence using a ViewLux microplate imager (PerkinElmer, Waltham, MA).
% is scaled to controls: 0 for no effect and ±100 for the full control effect; potency is read from the fitted curve at half-maximal effect.

| Compound | max response | outcome | Potency |
| --- | --- | --- | --- |
| CN(C(=O)c1ccc(F)cc1C(F)(F)F)C1CCN(c2nnc(-c3ccnn3C)c3ccccc23)CC1 | -6.53% | inactive |  |
| CCC(C)n1ncn(-c2ccc(N3CCN(c4ccc(OC[C@H]5CO[C@](Cn6cncn6)(c6ccc(Cl)cc6Cl)O5)cc4)CC3)cc2)c1=O (stereo not given in full) | 1.24% | inactive |  |
| Cc1ccccc1C(C(=O)NC1CCCC1)N(C(=O)Cn1cnc2ccccc21)c1cccc(F)c1 (stereo not given) |  | inactive |  |
| CC(c1cc2ccccc2s1)N(O)C(N)=O (stereo not given) | -0.226% and -8.25% |  |  |
| NC(=O)c1cnccn1 | -6.4% | inactive |  |
| NC(=O)c1ccc(-c2nc(-c3ccc4c(c3)OCCO4)c(-c3ccccn3)[nH]2)cc1 | -0.259% |  |  |
| COc1ccc(-c2oc3cc(OC)ccc3c2C(=O)c2ccc(C#N)cc2)cc1 |  | inactive |  |
| C#Cc1cccc(Nc2ncnc3cc(OCCOC)c(OCCOC)cc23)c1 |  |  | 5.9 µM (active) and 944 nM (active) and 651 nM (active) |
| CCCCNc1cc(C(=O)O)cc(S(N)(=O)=O)c1Oc1ccccc1 | 2.18% | inactive |  |
| NS(=O)(=O)c1cc2c(cc1Cl)NC=NS2(=O)=O | -11.6% | inactive |  |
| Cc1csc(NC(=O)c2sc3nc4c(c(C(F)(F)F)c3c2N)CCC4)n1 | -0.44% | inactive |  |
| O=c1n(CCCN2CCN(c3cccc(Cl)c3)CC2)nc2ccccn12 | -8.88% | inactive |  |
| C[C@@H]1CN(Cc2ccc(F)cc2)[C@@H](C)CN1C(=O)c1cc2c(C(=O)C(=O)N(C)C)cn(C)c2cc1Cl | -4.64% | inactive |  |
| CN1CCN(CCCN2c3ccccc3Sc3ccc(C(F)(F)F)cc32)CC1 | -7.86% | inactive |  |
| Cc1[nH]c(=O)c(C#N)cc1-c1ccncc1 | 4.3% and 4.05% and -9.78% |  |  |
| O=C(Nc1ccc(F)c(C(F)(F)F)c1)Nc1nnc(-c2ccncc2)s1 | 2.71% | inactive |  |
| N=c1nc(N2CCCCC2)cc(N)n1O |  | inactive |  |
| Nc1nccc(-c2ccc3noc(-c4ccc(Cl)cc4)c3c2)n1 | -32.6% |  |  |
| Clc1ccc(Nc2nnc(Cc3ccncc3)c3ccccc23)cc1 | -5.86% | inactive |  |
| Cc1cnc(Nc2ccc(OCCN3CCCC3)cc2)nc1Nc1cccc(S(=O)(=O)NC(C)(C)C)c1 | 2.79% |  | 5.8 µM (active) |
| CC(C)(N)C(=O)N[C@H](COCc1ccccc1)C(=O)N1CCC2(CC1)CN(S(C)(=O)=O)c1ccccc12 | -12.2% and 3.47% |  |  |
| Cc1ccc(-n2nc(C(C)(C)C)cc2NC(=O)Nc2ccc(OCCN3CCOCC3)c3ccccc23)cc1 | -3.92% | inactive |  |
| CC(=O)Oc1ccccc1C(=O)O |  | inactive |  |
| C[C@H](NC(=O)Cc1cc(F)cc(F)c1)C(=O)N[C@@H]1C(=O)N(C)c2ccccc2-c2ccccc21 | -1.56% | inactive |  |
| Cc1c(C)c2c(c(C)c1O)CCC(C)(COc1ccc(CC3SC(=O)NC3=O)cc1)O2 (stereo not given) |  | inactive |  |
| CC[C@H](Nc1ncnc2nc[nH]c12)c1nc2cccc(F)c2c(=O)n1-c1ccccc1 |  |  | 13.2 µM (active) |
